This is a sample that favours compounds with a hit; in the whole collection about 9.4% have one here.
FLuc counter: qHTS profiling assay for firefly luciferase inhibitor/activator using purifed enzyme and Km concentrations of substrates (counterscreen for miR-21 project); purified FLuc, Km substrates, luminescence inhibition; Potency, µM (series often up to 57.5 µM), for inactives: at the top dose activity change, negative = inhibition, hits mostly inhibitors; actives 6.9% (n = 360,000); AID 588342, 2011;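 note: plate controls were vehicle for no effect and reference inhibitor for full effect; nearly all actives have a fitted effect of over 55% in size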
Target sequence (P08659 whole entry, looked up): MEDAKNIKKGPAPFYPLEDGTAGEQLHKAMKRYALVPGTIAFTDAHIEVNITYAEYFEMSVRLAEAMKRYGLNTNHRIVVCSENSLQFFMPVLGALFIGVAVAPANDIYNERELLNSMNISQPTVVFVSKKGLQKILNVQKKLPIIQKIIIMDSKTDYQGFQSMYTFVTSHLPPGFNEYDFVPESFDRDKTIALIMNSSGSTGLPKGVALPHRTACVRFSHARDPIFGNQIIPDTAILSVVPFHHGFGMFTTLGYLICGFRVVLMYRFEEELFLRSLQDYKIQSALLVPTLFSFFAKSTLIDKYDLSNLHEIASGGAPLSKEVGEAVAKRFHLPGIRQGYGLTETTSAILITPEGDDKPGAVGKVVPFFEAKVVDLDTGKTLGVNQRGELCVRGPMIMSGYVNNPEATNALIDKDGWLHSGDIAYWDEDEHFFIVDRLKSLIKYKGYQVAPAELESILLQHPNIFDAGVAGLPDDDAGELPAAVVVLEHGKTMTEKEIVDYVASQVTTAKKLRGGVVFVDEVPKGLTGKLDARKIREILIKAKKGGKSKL
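Purified P. pyralis luciferase (10nM final) with 10uM D-luciferin and 10uM ATP (Km levels) in 50mM Tris acetate pH 7.5, 10mM Mg acetate, 0.01% Tween-20, 0.05% BSA; qHTS 6-point titration, ~60 µM downward; luminescence read.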
Rab9 promoter act: qHTS Assay for Rab9 Promoter Activators; Huh7 Rab9 promoter-luciferase reporter, luminescence, 24 h; Potency, µM (highest dose often 9.22 µM), without a hit: at the top dose activation, negative = inhibition, usual class: activators; actives 2.8% (n = 320,000); AID 485297, 2010; note: % of control where 0% means no effect; nearly all actives have a fitted effect of over 60% in size
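Stable Rab9-luc Huh7, 1500 cells/well, 2 h settle; cmpd in DMSO, 24 h, 37 °C/5% CO2; luciferase reagent 10 min RT; luminescence.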
ELG1 repair inh: qHTS screen for small molecules that inhibit ELG1-dependent DNA repair in human embryonic kidney (HEK293T) cells expressing luciferase-tagged ELG1. HEK293T ELG1-luciferase reporter, luminescence, 16 h; DNA damage induced by 5-fluorouridine. Potency, µM (doses to about 46.1 µM), without a hit: top-dose activity change, negative = inhibition, actives largely listed as inhibitors. actives 2.3% (n = 330,000). AID 504467, 2011; note: % is set by controls: 0 for no effect and ±100 for the full control effect; nearly all actives have a fitted effect of over 55% in size
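Quantitative HTS, concentration-response format. 2,000 cells/well co-treated with 5-fluorouridine and compound, 16 hr in 5% CO2 at 37 °C; ONE-Glo luminescence read after 30 min.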
NPC1 prom act: qHTS Assay for NPC1 Promoter Activators; Huh7 NPC1 promoter luciferase reporter, 24 h; Potency, µM (doses to about 9.22 µM), inactives show at the top dose activation, hits mostly activators; actives 2.4% (n = 320,000); AID 485313, 2010; note: % of control where 0% means no effect; nearly all actives have a fitted effect of over 60% in size
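Luminescence read-out of NPC1 promoter-driven luciferase in stably transfected Huh7 cells; compounds delivered in DMSO and left 24 h at 37C, 5% CO2, qHTS titration format.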
ELG1 genotox: qHTS screen for small molecules that induce genotoxicity in human embryonic kidney (HEK293T) cells expressing luciferase-tagged ELG1. actives 1.3% (n = 330,000). HEK293T ELG1-luciferase reporter, luminescence, 16 h. Potency, µM (titrated, usually from 46 µM), for the others: at the highest dose activity change, positive = activation, hits mostly activators; note: % of control where 0% means no effect; nearly all actives have a fitted effect of over 60% in size
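Genotoxicity was scored as increased ELG1-luciferase reporter signal, measured by ONE-Glo luminescence (30 min, room temperature). Compound or vehicle exposure of the HEK293T reporter cells lasted 16 hr at 37°C.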
SMN2 splice up: qHTS Assay for Enhancers of SMN2 Splice Variant Expression | AID 1458, 2008 | HEK293 SMN2-luciferase splicing reporter, luminescence, 30-36 h | actives 2.8% (n = 210,000) | Potency, µM (highest dose often 46.1 µM), inactives show at the highest dose activity change, positive = activation, most hits filed as activators; note: % of control where 0% means no effect; nearly all actives have a fitted effect of over 55% in size
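HEK293 cells carry an SMN2 […]–luciferase reporter in which exon 7 inclusion puts luciferase in frame. Cells were plated 10-12 h before compound addition, then incubated 30-36 h at 37C. ONE-Glo luminescence was read; sodium butyrate at 4.5 mM final served as control.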
Starred values were filed as active, the others as inactive; ? = inconclusive; · = not tested or not shown; [ ] = dose if it differs, or a comment. Calls come from the whole dose curve; as a rule, active = well fitted curve in the direction sought with a large enough effect; inconclusive = small, poorly fitted or top-dose-only effect, or another doubt; inactive = no such curve, though single readings can be large; an effect the other way counts as inactive or inconclusive. Potency is the fitted concentration of half-maximal effect.

SMILES	FLuc counter	Rab9 promoter act	ELG1 repair inh	NPC1 prom act	ELG1 genotox	SMN2 splice up
CC1CCCCC1NC(=S)Nc1ccc(SC(F)F)cc1 (configuration not stated)	21µM*	9%	?	5%	-13%	?
CC(=O)c1cccc(NC(=O)Nc2ccc3c(c2)N(C)C(=O)CS3)c1	15µM*	-10%	13µM*	1%	-31%	-19%
Cc1cc2cc(C(c3nnnn3C3CCCC3)N(Cc3cccnc3)Cc3ccco3)c(=O)[nH]c2cc1C (configuration not stated)	3%	-1%	18µM*	-1%	-27%	-25%
CCOC(=O)C1C(O)=CC(=O)CC1c1ccccc1 (configuration not stated)	1%	-3%	-1%	-1%	5%	·
Cc1cc2nc(C3CCCN(C(=S)Nc4ccccc4C)C3)[nH]c2cc1C (configuration not stated)	3.4µM*	0%	?	-2%	1%	6%
CCN1/C(=C/C=C/C=C/C=C/c2sc3ccccc3[n+]2CC)Sc2ccccc21	?	-40%	?	-37%	-10%	·
O=C(NCc1cccs1)c1ccc2c(c1)N(Cc1ccccc1Cl)C(=O)c1ccccc1S2	1%	·	·	·	·	·
CC1CCN(C2=NC(=O)/C(=C/c3ccccc3F)S2)CC1	3.4µM*	15%	?	?	9.2µM*	·
COc1ccc(CCNC(=O)CCCCn2c(=O)c3ccccc3n(Cc3ccc(Cl)cc3)c2=O)cc1OC	-9%	·	·	·	·	-16%
CS[C@@H](CC(=O)O)C(=O)O	·	·	·	·	·	-7%[9.22 µM]
CC(OC(=O)c1cccnc1Cl)C(=O)Nc1ccc2c(c1)OCCO2 (configuration not stated)	-8%	2%	?	0%	-7%	-5%
COc1ccc(C(=O)NNC(=S)NC(=O)/C=C/c2cccs2)cc1	2.7µM*	3.5µM*	?	3.5µM*	21µM*	·
CC(C)c1ccc(/C=C2\SC(=O)N(CC(=O)NC3C=CS(=O)(=O)C3)C2=O)cc1 (configuration not stated)	1.2µM*	23%	?	26%	5%	·
CC(=O)c1cccc(NC(=O)CN2C(=O)c3ccccc3Sc3ncccc32)c1	4%	·	·	·	·	·
CCc1ccc(CNC(=O)c2cnc3sc(N(CC)CC)nn3c2=O)cc1	-15%	·	·	·	·	·
C=C1SC(=Nc2ccccc2Cl)N(C(=O)c2sc3ccccc3c2Cl)C12CCCCC2	21µM*	23%	0%	10%	6%	·
CCOc1ccc(CNC(=O)Cn2ccc3cc(S(=O)(=O)N4CCCCC4)ccc32)cc1	-4%	·	·	·	·	·
O=C1COc2ccc(C(=O)COC(=O)c3ccc(Cl)cc3[N+](=O)[O-])cc2N1	0%	-8%	-18%	0%	·	·
COc1cc(C(=O)NS(=O)(=O)c2ccccc2C)ccc1Cc1cn(C)c2ccc(NC(=O)OC3CCCC3)cc12	11µM*	0%	·	6%	·	·
COc1ccc(-c2c(-c3ccc4c(c3)OCO4)noc2C)cn1	21µM*	-7%	?	-2%	8%	·
CCOc1ccc(S(=O)(=O)n2nc(C)c(S(=O)(=O)N3CCCCC3)c2C)cc1	-9%	·	·	·	·	·
O=C(/C=C/c1ccc(-c2ccccc2)o1)c1ccccc1	6.7µM*	26%	?	?	?	·
CCN(C(=O)CCS(=O)(=O)c1ccc2c(c1)CCN2C(C)=O)c1cccc(C(F)(F)F)c1	-2%	·	·	·	·	-1%
COc1ccc(C2Nc3ccccc3C(=O)N2c2ccc(C)cc2)cc1Cn1nnc2ccccc21 (configuration not stated)	-10%	?	?	?	?	·
O=C(O)c1ccc(NS(=O)(=O)Cc2ccccc2)cc1	·	·	·	·	·	-3%[9.22 µM]
SMILES	FLuc counter	Rab9 promoter act	ELG1 repair inh	NPC1 prom act	ELG1 genotox	SMN2 splice up
COc1cccc(/C=N/NC(=O)CNC(=O)/C=C\c2ccccc2)c1O	11µM*	-12%	0%	-6%	18%	·
Nc1nn2c(-c3ccccc3)cc(=O)[nH]c2c1N=Nc1ccc(Br)cc1	21µM*	2%	5%	-1%	-13%	-58%
O=C(Nc1ccn(Cc2ccccc2F)n1)c1ccc(COc2ccccc2Cl)cc1	-3%	-15%	?	-2%	-9%	-84%
COc1ccc2oc(C(=O)NCCN3CCOCC3)c(C)c2c1OC	15µM*	2.2µM*	?	2µM*	10µM*	·
CCOc1ccccc1Nc1nc(-c2ccc(C)cc2)c(CC(=O)O)s1	?	·	·	·	·	2%
Cn1cc(S(=O)(=O)Nc2ccc3c(c2)OCCO3)cn1	?	12%	?	-4%	?	·
CCC(=O)N1CCc2cc(S(=O)(=O)N3CCN(c4ccccc4F)CC3)ccc21	-3%	·	·	·	·	-4%
COc1cccc(C=Nc2cccnc2)c1O	0%	5%	-7%	2%	-2%	6%
NC(=O)COC(=O)c1ccc2noc(-c3ccccc3)c2c1	-9%	29%	?	4µM*	14%	·
CCOC(=O)c1ccc(NC(=O)CCc2c(C)nc3nc[nH]n3c2=O)cc1	27µM*	·	·	·	·	1%
O=C(CC1N=C2c3ccccc3N=C(SCc3cccc(F)c3)N2C1=O)NCc1ccc2c(c1)OCO2 (configuration not stated)	-11%	·	·	·	·	·
COc1ccc(-c2cc(C(=O)NC3CCCC3)no2)cc1	2.1µM*	1.8µM*	?	0.79µM*	3.7µM*	·
Cc1ccc(C)c(CN2CCC(CNC(=O)C(CC(C)C)N3Cc4ccccc4C3=O)CC2)c1 (configuration not stated)	5%	·	·	·	·	·
O=C(Nc1ccc(-c2nc3ccccc3s2)cc1)C1=COCCO1	0.11µM*	0.4µM*	?	0.089µM*	0.26µM*	-27%
O=C(C#Cc1ccccc1)c1cccc([N+](=O)[O-])c1	11µM*	0%	?	1%	10%	-30%
CS(=O)(=O)c1ccc2nc(NC(=O)Oc3ccccc3)sc2c1	?	-4%	0%	2%	4%	9%
CCCCCn1c(=O)c(-c2nc3ccccc3[nH]2)c(O)c2ccccc21	-17%	8%	7.3µM*	9%	0%	-19%
CCN(CC)c1ccc(C(=O)NCc2nc3cccnc3n2Cc2ccc(C)cc2)cc1	-1%	·	·	·	·	·
CCOc1ccc(-c2nnc(SCC(=O)NCc3ccccc3Cl)o2)cc1	17µM*	·	·	·	·	·
CSC1=C(C#N)C(c2ccc(Cl)cc2)C2=C(CC(C)(C)CC2=O)N1 (configuration not stated)	-12%	-26%	18µM*	-22%	-4%	-24%
